Screens (PubChem)
In the library only some 6.8% were active in any assay of this set; here they are far more common.
SW480 rereplic: induces DNA re-replication in SW480 colon adenocarcinoma cells; SW480 DNA re-replication, Hoechst DNA content imaging, 48 h; Potency, µM (series often up to 46.1 µM), without a hit: at the highest dose re-replication activation, usual class: activators; hit rate 1.8% among 340,000; note: % of control where 0% means no effect; nearly all actives have a fitted effect of over 55% in size
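SW480 cells exposed to compounds for 48 hr at 37 C, 5% CO2, then Hoechst-stained 40 min. Nuclear DNA content imaged by fluorescence scanning (405 nm excitation, 500-530 nm emission); re-replication scored as increased high-intensity nuclei.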
KB-V1 MDR tox: kills drug-selected multidrug resistant KB-V1 cells | AID 1347076 | hit rate 3.4% among 400,000 | Potency, µM (doses to about 46.1 µM), most hits filed as cytotoxic | KB-V1 MDR cells viability, CellTiter-Glo, 72 h; note: % is set by controls: 0 for no effect and ±100 for the full control effect; nearly all actives have a fitted effect of over 60% in size
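Cytotoxicity via CellTiter-Glo luminescence after 72 h compound exposure at 37 degrees C. Cells: drug-selected KB-V1 line, DMEM phenol-red free plus 10% FBS. Compounds tested at multiple concentrations; normalized data fitted to concentration-effect curves.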
PTAP TSG101 blk: blocks PTAP/TSG101 interaction to inhibit HIV-1 budding; Q99816; Fluorescence polarization, FITC-PTAP peptide / Tsg101 binding; Potency, µM (highest dose often 115 µM), inactives show top-dose activity change, negative = inhibition, actives largely listed as inhibitors; 340,000 tested, under 10 active; AID 493005; active = well fitted inhibition curve with a large enough effect in the main read-out, with a control signal flat, not every such curve was filed as active; inconclusive = small, poorly fitted or top-dose-only effect, or effect the other way, or a change in a side signal; inactive = no such curve, though single readings can be large or run the other way; note: % of control where 0% means no effect
Target sequence (Q99816 whole entry, looked up): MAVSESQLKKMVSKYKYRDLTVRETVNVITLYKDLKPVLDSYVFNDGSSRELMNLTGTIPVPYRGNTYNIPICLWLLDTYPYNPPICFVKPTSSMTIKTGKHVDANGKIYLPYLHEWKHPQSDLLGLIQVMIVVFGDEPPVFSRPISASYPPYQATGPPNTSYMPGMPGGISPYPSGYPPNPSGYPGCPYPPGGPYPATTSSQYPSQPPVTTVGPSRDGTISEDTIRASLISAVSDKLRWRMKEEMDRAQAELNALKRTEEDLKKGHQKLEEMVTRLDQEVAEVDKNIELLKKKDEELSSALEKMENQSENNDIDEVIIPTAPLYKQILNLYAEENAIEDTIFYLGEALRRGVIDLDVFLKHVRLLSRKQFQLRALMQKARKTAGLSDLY
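Steps: Tsg101 binding domain dispensed (10 uM final), compounds pinned in DMSO, FITC-labeled PTAP-motif peptide added (50 nM final); after 20 min binding at room temperature, polarization measured.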
PINK1 modulator: modulators of PINK1 expression; hit rate 0.2% among 410,000; Potency, µM (doses to about 76.6 µM), without a hit: at the top dose activation (PINK1 increase), actives largely listed as activators; PINK1 immunofluorescence, high-content cytometry, 24 h; AID 624263; active = well fitted activation curve with a large enough effect; inconclusive = small, poorly fitted or top-dose-only effect; cell line not stated here; note: % of control where 0% means no effect; nearly all actives have a fitted effect of over 65% in size
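Compound titrations (5 concentrations, 24 h) on a stable cell line; DMSO and CCCP controls. Endpoint: fixed-cell PINK1 immunofluorescence with mitochondrial, cell and nuclear markers, scanned by microplate cytometer.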
KB-3-1 cytotox: KB-3-1 parental cell cytotoxicity; Potency, µM (highest dose often 46.1 µM), actives largely listed as cytotoxic; KB-3-1 viability, CellTiter-Glo ATP luminescence, 72 h; hit rate 1.4% among 400,000; note: % is set by controls: 0 for no effect and ±100 for the full control effect; nearly all actives have a fitted effect of over 60% in size
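Parental KB-3-1 adenocarcinoma cells in phenol-red-free DMEM with 10% FBS were pin-treated with compounds at several concentrations, incubated 72 h at 37 °C, and viability read by CellTiter-Glo luminescence; concentration-effect curves were fitted after normalization.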
MCF10A rerep: inducers of DNA re-replication in MCF 10A breast cells | Potency, µM (highest dose often 46.1 µM), without a hit: at the highest dose activity, positive = re-replication, hits mostly activators | hit rate 2.9% among 350,000 | MCF 10A DNA re-replication, Hoechst nuclear intensity, 48 h; note: % of control where 0% means no effect; nearly all actives have a fitted effect of over 50% in size
Starred values were filed as active, the others as inactive; [ ] = another dose, or the depositor's remark. Unless noted, calls come from the whole dose curve; as a rule, active = well fitted curve in the direction sought with a large enough effect; inconclusive = small, poorly fitted or top-dose-only effect, or another doubt; inactive = no such curve, though single readings can be large; an effect the other way counts as inactive or inconclusive. Potency is the fitted concentration of half-maximal effect.

What do the screens show for `CCOc1ccc(-c2nnc3ccc(SCC(=O)NCc4ccco4)nn23)cc1`?
SW480 rereplic: -3.7%; KB-V1 MDR tox: 16.4µM*; PTAP TSG101 blk: 0.0%; PINK1 modulator: 5.8%[38.3 µM]; KB-3-1 cytotox: inactive; MCF10A rerep: inconclusive

What do the screens show for `Cc1cccc(OCCOC(=O)c2c(-c3ccccc3)noc2C)c1`?
SW480 rereplic: 8.2µM*; KB-V1 MDR tox: inconclusive; PTAP TSG101 blk: -2.9%; PINK1 modulator: 5.4%; KB-3-1 cytotox: inconclusive; MCF10A rerep: 18.4µM*

Results for CCc1ccc(NC(=O)Cn2c(=O)n(CCCCC(=O)NCCc3ccc(Cl)cc3)c(=O)c3ccccc32)cc1 ?
KB-V1 MDR tox: inactive; PINK1 modulator: -0.3%; KB-3-1 cytotox: inactive

How did Cc1c(-c2ccc(Cl)cc2)c(=O)oc2c(CN3CCN(C)CC3)c(O)ccc12 do in these assays?
KB-V1 MDR tox: inactive; PINK1 modulator: -0.3%; KB-3-1 cytotox: inactive

How did OCCN(Cc1ccccc1)Cc1ncccc1O do in these assays?
SW480 rereplic: -9.8%; KB-V1 MDR tox: inactive; PTAP TSG101 blk: -2.8%; PINK1 modulator: 1.8%; KB-3-1 cytotox: inactive; MCF10A rerep: -0.6%

How did CCC1(C2CCN(C(=O)c3cc(F)ccc3F)CC2)NC(=O)N(CCc2scnc2C)C1=O (stereo unspecified) do in these assays?
PINK1 modulator: -0.3%

How did COc1cc(-c2ccc3ncnc(NCCc4cnc[nH]4)c3c2)cc(OC)c1OC do in these assays?
KB-V1 MDR tox: inactive; KB-3-1 cytotox: inactive

Results for Cc1nn2c(=O)cc(CN(C)c3ccccc3)nc2s1 ?
KB-V1 MDR tox: inactive; PINK1 modulator: 0.5%; KB-3-1 cytotox: inactive

Results for COc1ccc(C(=O)Nc2cccc3c2CCCC3)cc1 ?
SW480 rereplic: inconclusive; KB-V1 MDR tox: inactive; PTAP TSG101 blk: 0.7%; PINK1 modulator: 14.2%; KB-3-1 cytotox: 23.1µM*; MCF10A rerep: 13µM*

How did Cc1cc(Br)ccc1NC(=S)Nc1cccc([N+](=O)[O-])c1 do in these assays?
SW480 rereplic: -80.5%; KB-V1 MDR tox: inconclusive; PTAP TSG101 blk: -3.4%; PINK1 modulator: 39.8µM*; KB-3-1 cytotox: inactive; MCF10A rerep: -21.4%

How did Cc1ccc(C)c2[nH]c(=O)c(CN(CC3CCCO3)C(=O)NC3CCCCC3)cc12 (stereo unspecified) do in these assays?
SW480 rereplic: 0.2%; KB-V1 MDR tox: 14.6µM*; PTAP TSG101 blk: -4.0%; PINK1 modulator: 24.8%[38.3 µM]; KB-3-1 cytotox: inactive; MCF10A rerep: 8.9%

How did COc1ccc(S(=O)(=O)c2cnc(SCC(=O)Nc3cc(F)ccc3C)[nH]c2=O)cc1Cl do in these assays?
KB-V1 MDR tox: inactive; PINK1 modulator: 2.6%; KB-3-1 cytotox: inactive

How did COc1ccc(-n2c(=O)c3c4c(sc3n(Cc3ccccc3)c2=O)CCC4)c(OC)c1 do in these assays?
PINK1 modulator: 0.4%

What do the screens show for `COc1ccc(-c2ccc([C@H]3[C@H]4C=CC[C@@H](C)[C@@H]4C(=O)N3Cc3ccccc3)c(F)c2)cc1OC`?
SW480 rereplic: 9.3%[9.22 µM]; KB-V1 MDR tox: inconclusive; PTAP TSG101 blk: 0.2%; PINK1 modulator: 5.9%; KB-3-1 cytotox: inconclusive; MCF10A rerep: -8.1%

Results for O=C(Cc1ccc2c(c1)OCCO2)N1CCN(S(=O)(=O)c2cccs2)CC1 ?
SW480 rereplic: -4.3%; KB-V1 MDR tox: inconclusive; PTAP TSG101 blk: -3.7%; PINK1 modulator: 0.2%; KB-3-1 cytotox: inactive; MCF10A rerep: -0.5%
